The record followed here is PubChem BioAssay AID651768 (National Center for Advancing Translational Sciences (NCATS), 2012).

Screen size: about 360,000 compounds; about 1,700 (0.47%) were called active. Another 2% or so got no clear call; they are omitted. The sample holds actives, similar compounds and a random draw of the others, so the mix is not that of the screen. Unmarked numbers belong to inactive results. Calls come from the whole dose curve; as a rule, active = well fitted inhibition curve with a large enough effect; inconclusive = small, poorly fitted or top-dose-only effect; inactive = no such curve, though single readings can be large or run the other way.
% is set by controls: 0 for no effect and ±100 for the full control effect; potency is the fitted concentration of half-maximal effect.

Chain of Bifunctional 3'-5' exonuclease/ATP-dependent helicase WRN (Homo sapiens) (Q14191 whole entry, looked up): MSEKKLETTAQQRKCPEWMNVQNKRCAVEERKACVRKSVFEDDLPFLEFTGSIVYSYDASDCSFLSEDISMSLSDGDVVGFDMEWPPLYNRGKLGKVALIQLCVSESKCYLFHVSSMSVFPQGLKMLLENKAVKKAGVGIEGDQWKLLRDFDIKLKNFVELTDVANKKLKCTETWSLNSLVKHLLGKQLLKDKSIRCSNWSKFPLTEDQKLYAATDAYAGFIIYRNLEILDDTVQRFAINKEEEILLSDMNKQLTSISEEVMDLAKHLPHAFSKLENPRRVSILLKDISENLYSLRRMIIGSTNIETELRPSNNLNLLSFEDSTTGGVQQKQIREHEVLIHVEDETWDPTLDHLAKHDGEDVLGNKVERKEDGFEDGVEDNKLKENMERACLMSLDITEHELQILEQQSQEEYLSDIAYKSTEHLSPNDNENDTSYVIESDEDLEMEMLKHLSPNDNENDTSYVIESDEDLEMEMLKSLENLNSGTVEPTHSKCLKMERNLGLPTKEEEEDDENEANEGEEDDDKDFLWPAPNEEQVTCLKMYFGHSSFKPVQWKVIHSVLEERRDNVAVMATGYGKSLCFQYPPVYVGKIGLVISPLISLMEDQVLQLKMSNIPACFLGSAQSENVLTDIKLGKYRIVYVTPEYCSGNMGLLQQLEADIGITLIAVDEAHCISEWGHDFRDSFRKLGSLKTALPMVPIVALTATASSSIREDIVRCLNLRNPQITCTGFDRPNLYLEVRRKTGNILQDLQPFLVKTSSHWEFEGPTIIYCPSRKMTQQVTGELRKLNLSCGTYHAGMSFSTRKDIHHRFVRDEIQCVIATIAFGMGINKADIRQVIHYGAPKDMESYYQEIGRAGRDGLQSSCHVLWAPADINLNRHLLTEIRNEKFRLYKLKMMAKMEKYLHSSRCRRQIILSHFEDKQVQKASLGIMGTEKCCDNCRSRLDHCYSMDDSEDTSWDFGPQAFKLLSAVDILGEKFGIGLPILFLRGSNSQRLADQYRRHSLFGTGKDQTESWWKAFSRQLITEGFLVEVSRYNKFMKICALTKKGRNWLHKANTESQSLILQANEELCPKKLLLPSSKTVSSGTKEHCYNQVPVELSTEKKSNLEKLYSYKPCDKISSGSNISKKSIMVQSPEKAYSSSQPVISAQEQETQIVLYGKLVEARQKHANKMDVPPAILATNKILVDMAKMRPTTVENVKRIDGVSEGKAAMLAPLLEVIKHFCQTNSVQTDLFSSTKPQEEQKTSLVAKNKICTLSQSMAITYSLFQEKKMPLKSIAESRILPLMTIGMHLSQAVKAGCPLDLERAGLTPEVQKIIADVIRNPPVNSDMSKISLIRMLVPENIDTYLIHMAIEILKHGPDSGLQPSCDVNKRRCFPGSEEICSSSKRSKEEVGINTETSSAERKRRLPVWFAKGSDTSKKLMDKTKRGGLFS

The target in the assay is Bifunctional 3'-5' exonuclease/ATP-dependent helicase WRN (Homo sapiens) (UniProt Q14191). The assay is described as follows: qHTS for Inhibitors of WRN Helicase. Note: nearly all actives have a fitted effect of over 55% in size. Conditions: WRN helicase unwinding, fluorescent forked duplex, kinetic; series mostly up to 114 µM; activity change, negative = inhibition: at the top concentration. Put shortly:
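WRN at 20 nM final was preincubated with compound for 15 min at room temperature; reaction started with 100 nM forked duplex oligonucleotide carrying fluorophore and quencher plus 2 mM ATP (final). Unwinding followed kinetically by red fluorescence (ex 525/em 598 nm).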
Background: In qHTS, concentration-response curves come from the screen itself.
`COc1ccccc1C(CNC(=O)c1cccc(NS(=O)(=O)c2ccc(Br)cc2)c1)N(C)C` (stereo not given): the “activity change, negative = inhibition” value is 3.56%.

For `O=C(NCc1nnc(SCC(=O)N2CCCc3ccccc32)o1)c1ccccc1F`, the “activity change, negative = inhibition” value was -16.5%.

Consider `CC(=O)Nc1cccc(-c2cc3nc(NCc4cccnc4)n(C)c(=O)c3s2)c1`, for which the “activity change, negative = inhibition” value is 2.19%.

With `C=CCN(N=Nc1cccc([N+](=O)[O-])c1)c1cccc([N+](=O)[O-])c1`, the “activity change, negative = inhibition” value was -5.96%.

With `CCN(CC)S(=O)(=O)c1cccc(-c2n[nH]c(=S)n2/N=C/c2ccc(C(=O)OC)cc2)c1`, the “activity change, negative = inhibition” value was -28.1% [at 57.1 µM].

In the case of `CC(=O)Nc1ccc(Nc2c3ccccc3nc3ccccc23)cc1`, the Potency was 25.1 µM (active).

As to `c1ccc(Cc2c(-c3ccco3)nc3c4ccccc4ccn23)cc1`, the “activity change, negative = inhibition” value was -14.6%.

In the case of `Cc1cc(C)n(CC(O)COc2ccc(C(C)(C)C)cc2)n1` (stereo not given), the “activity change, negative = inhibition” value was 2.02% [at 11.6 µM].

As for `C=CS(=O)c1sc(Cl)c(N2CCOCC2)c1[N+](=O)[O-]` (stereo not given), the Potency is 31.6 µM (active).

`O=C(Nc1ccccc1Cl)/C(Cl)=C(\Cl)S(=O)c1ccccc1` (stereo not given): the Potency was 2.51 µM (active).

In the case of `C#CCN1C(=O)C(O)(CC(=O)c2cc(OC)ccc2OC)c2ccccc21` (stereo not given), the “activity change, negative = inhibition” value is -7.71%.

Consider `COC(=O)[C@@]12C[C@@H](CC(=O)N3CCC(c4ccccc4)CC3)C(=O)N(Cc3ccccc3)C1=CCC(C)(C)C2`, for which the “activity change, negative = inhibition” value was -4.93%.

Regarding `N#CCSc1ccccc1NC(=O)CN1C(=O)NC(CCc2ccccc2)C1=O` (stereo not given), the “activity change, negative = inhibition” value was 25.6%.

Turning to `CS/C(=C\[N+](=O)[O-])Nc1ccc(C)cc1`, the “activity change, negative = inhibition” value is -4.16%.

Regarding `O=C(OC12CC3CC(CC(C3)C1)C2)c1ccc(NCc2cc(O)ccc2O)cc1`, the “activity change, negative = inhibition” value is -8.66%.

Take `COc1ccc(CN2CCC(C)(Oc3cccc(F)c3)C2)c2ccccc12` (stereo not given): the “activity change, negative = inhibition” value was 18.3%.

For the molecule `CCc1noc(C)c1C(=O)Oc1ccc(N(C)S(=O)(=O)c2ccc(C)c(C)c2)cc1`, the “activity change, negative = inhibition” value is 3.71%.

Regarding `O=C(c1cccnc1)N(c1cc2sc(=O)oc2c2ccccc12)S(=O)(=O)c1ccccc1`, the Potency was 20 µM (active).

`CCc1ccc2nc3sc(C(=O)Nc4nnc(CC)s4)c(N)c3cc2c1`: the Potency is 22.4 µM (active).

With `O=C(CN1CCN(c2ccccc2F)CC1)c1ccc2c(c1)OCO2`, the “activity change, negative = inhibition” value is -4.89%.

`COc1cc(OC)c(NC(=O)C2CCCN2C(=O)OCc2ccccc2)cc1Cl` (stereo not given): the activity change, negative = inhibition is -0.432% [at 57.1 µM].

For `CSc1nnc(SCc2nc3sc(C(=O)O)c(C)c3c(=O)[nH]2)s1`, the Potency was 35.5 µM (active).

For `O=C(CCCN1C(=O)c2cccc3cccc(c23)C1=O)N1CCN(Cc2ccc3c(c2)OCO3)CC1`, the “activity change, negative = inhibition” value is 4.65%.

As to `O=S(=O)(Nc1ccc(OC(F)(F)F)cc1)c1cccc2nonc12`, the “activity change, negative = inhibition” value was -10.1%.

With `O=C(N/N=C/c1ccco1)c1ccc(NC(=O)C2CC2)cc1`, the “activity change, negative = inhibition” value is -6.2%.

Consider `O=C(CSC(=S)N1CCCCC1)c1c(F)cccc1F`, for which the “activity change, negative = inhibition” value was 8.5%.

Take `Cc1ccc(CCNC(=O)CN2C(=O)CSc3ccc(S(=O)(=O)N4CCOCC4)cc32)cc1`: the “activity change, negative = inhibition” value was 3.55%.

`CCCC(NCC(=O)Nc1ccccc1C(=O)NC1CC1)c1ccccc1` (stereo not given): the “activity change, negative = inhibition” value is 0.331%.

Consider `NC(=O)c1c(NC(=O)CSc2nnc(-c3ccco3)n2N)sc2c1CCCC2`, for which the Potency is 50.1 µM (active).

Turning to `CCC(CC)NC(=O)CSc1nnc(-c2c[nH]c3ccccc23)o1`, the “activity change, negative = inhibition” value was 7.97%.

As to `Cc1cc(C)nc(S/C=C/C(=O)c2ccccc2)n1`, the “activity change, negative = inhibition” value was -24.2%.

For the molecule `CSc1nc(-c2ccco2)nn1C(=O)c1ccccc1Cl`, the “activity change, negative = inhibition” value was 1.96%.

Turning to `COc1cc2cc(CN(CCN3CCCC3)C(=O)Nc3ccccc3Cl)c(=O)[nH]c2cc1OC`, the “activity change, negative = inhibition” value is -9.47%.

With `O=C(NCc1ccncc1)C(=O)NCC1OCCN1S(=O)(=O)c1ccc(Br)cc1` (stereo not given), the “activity change, negative = inhibition” value was -13.3%.

In the case of `CC1=NN(c2ccc(Cl)c(C(=O)O)c2)C(=O)/C1=C/c1ccc(-c2ccccc2[N+](=O)[O-])o1`, the Potency is 44.7 µM (active).

Regarding `OC(c1ccccc1)(c1ccccc1)C1CCN(CCCOc2ccccc2)CC1`, the “activity change, negative = inhibition” value is -2.24%.

In the case of `CCCCn1c(N)c(N(CCOC)C(=O)c2sc3ccccc3c2Cl)c(=O)[nH]c1=O`, the “activity change, negative = inhibition” value was -13.4%.

In the case of `CC(C)(C)c1cc[n+](-c2[nH]c(=O)sc2/C=N/N=C(\[O-])c2ccccc2)cc1`, the “activity change, negative = inhibition” value is -3.25%.

As to `CCCCN(C(=O)C(CCSC)N1C(=O)c2ccccc2C1=O)c1c(N)n(CCC)c(=O)[nH]c1=O` (stereo not given), the “activity change, negative = inhibition” value is 5.06%.

Regarding `CCOC(=O)c1sc2nc(CSCC(=O)OCc3ccc(C(=O)OC)o3)[nH]c(=O)c2c1C`, the “activity change, negative = inhibition” value was -1.35%.

On to `O=C(Nc1cccc([N+](=O)[O-])c1)N1CCc2ccccc2C1`, for which the “activity change, negative = inhibition” value was -7.84%.

Consider `CC(=O)NC(c1ccccc1)c1nc(-c2cccc(C(C)C)c2)cs1` (stereo not given), for which the “activity change, negative = inhibition” value is -6.85%.

Take `Cc1cccc(C)c1-n1nnnc1C1(C)CCC(=O)N1CCOc1ccccc1` (stereo not given): the “activity change, negative = inhibition” value is -5.38%.

For `CC1CN(C(=O)c2ccccc2NS(=O)(=O)c2cccc([N+](=O)[O-])c2)CC(C)O1` (stereo not given), the activity change, negative = inhibition was -20.5% [at 57.1 µM].

Regarding `C[C@H](NC(=O)c1nc[nH]c1C(=O)N[C@@H](C)C(=O)OC(C)(C)C)C(=O)OC(C)(C)C`, the “activity change, negative = inhibition” value was -3.84%.
